# Results as given in PubChem BioAssay AID485313 (National Center for Advancing Translational Sciences (NCATS), 2010).
# The campaign covered roughly 320,000 compounds. About 7,600 (2.4%) were called active. About 3% were inconclusive and are not listed. The call rests on the fitted dose curve; in most records, active means well fitted activation curve with a large enough effect; inconclusive means small, poorly fitted or top-dose-only effect; inactive means no such curve, though single readings can be large or run the other way. Many of the other results were omitted from the sample, so actives are more common in it than they were.
# Assay: qHTS Assay for NPC1 Promoter Activators; further: nearly all actives have a fitted effect of over 60% in size;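 on activation: reporter is driven by a mutant NPC1 promoter; % of control where 0% means no effect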
# Conditions: Huh7 NPC1 promoter luciferase reporter, 24 h; series mostly up to 9.22 µM; activation: at the top concentration
# Outline: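 Cells: Huh7 expressing luciferase under the NPC1 promoter, 1500/well. Seeded 2 h, compound added, incubated 24 h at 37 °C. Luciferase reagent, 10 min ambient, then luminescence.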
# Potency means the concentration at half of the fitted maximal effect.
Structure (SMILES),activation,Potency
COc1ccccc1N1CCN(CC(=O)Nc2ccnn2C2CCCC2)CC1,-1.78% (inactive),–
O=C(COC(=O)c1cccc(Cl)c1)NC1CCCCCCC1,0.302% (inactive),–
O=C(Nc1ccccc1)c1ccco1,23% (inactive),–
COc1cc(SC)ccc1C(=O)Nc1cc(C)ccn1,–,3.16 µM (active)
COc1ccc(C(=O)NNC(=O)c2cnccn2)cc1[N+](=O)[O-],0.689% (inactive),–
CCN(CC(=O)Nc1ccc(OC)cc1)C(=O)c1ccc(=O)n(Cc2ccccc2)n1,-0.115% (inactive),–
CC(C)C(=O)Nc1cccc(C(=O)Nc2ccc3c(c2)OCO3)c1,–,2.82 µM (active)
Cc1cccc(OCC(=O)NCC(=O)N/N=C/c2ccc(N(C)C)cc2)c1,-3.43% (inactive),–
CC(=O)c1sc(N/N=C\c2ccc(C)cc2)nc1C,–,3.55 µM (active)
CCCN(CC(=O)NC(=O)NC1CCCCC1)CC(=O)Nc1cc(Cl)ccc1Cl,-0.744% (inactive),–
O=C(NCCS(=O)(=O)NCc1ccc(F)cc1)c1ccccc1,2.14% (inactive),–
O=C(c1ccc(F)cc1)N1CCC(n2nnc3ccccc32)CC1,–,4.47 µM (active)
Cc1ccc(-n2cc3ccc([N+](=O)[O-])cc3n2)cc1,–,0.794 µM (active)
COc1ccccc1CNC(=O)COC(=O)CNS(=O)(=O)c1ccc(NC(C)=O)cc1,-1.15% (inactive),–
CCOC(=O)c1sc(NC(=O)c2sc(C)nc2C)nc1C,-37.1% (inactive),–
CCC(C(=O)N1CCN(S(=O)(=O)c2sc(C(=O)O)c(C)c2C(=O)O)CC1)c1ccccc1 (stereo not given),-0.87% (inactive),–
COc1cccc(C(=O)OCC(=O)c2[nH]c(C)c(C(C)=O)c2C)c1,-4.6% (inactive),–
CCCN(CC1CC1)C(=S)NC(=O)c1ccccc1Br,-0.97% (inactive),–
Cc1nnc(C)n1/N=C/c1ccc(C(C)C)cc1,0.602% (inactive),–
Cc1ccc(SCCSc2ncccn2)cc1,–,1.26 µM (active)
NC(=O)CSc1nnc(NC(=O)c2ccc3ccccc3c2)s1,–,3.16 µM (active)
COc1cccc(NC(=O)CN(C)CC(=O)c2c(N)n(Cc3ccccc3)c(=O)n(C)c2=O)c1,-2.46% (inactive),–

Structure (SMILES),activation,Potency
Cc1cc(C)nc(N2CCC(C(=O)Nc3ccc4c(c3)OCCO4)CC2)n1,-3.44% (inactive),–
CCN1CCN(C(=O)N[C@@H](C(=O)N[C@@H]2C(=O)N3C(C(=O)O)=C(CSc4nnnn4C)CS[C@H]23)c2ccc(O)cc2)C(=O)C1=O,-2.2% (inactive),–
CC1(C)CC(=O)C=C(c2ccc3ncccc3c2)C1,-0.503% (inactive),–
CC(OC(=O)/C=C/c1ccccc1)C(=O)NC1CCCCC1C (stereo not given),-4.21% (inactive),–
O=C(O)/C=C/c1ccc2c(c1)OCCO2,-0.0021% (inactive),–
O=C(Nc1ccccc1)c1ccc2c(c1)OCO2,–,2.82 µM (active)
O=C(Oc1cccc(NC2=NS(=O)(=O)c3ccccc32)c1)c1ccncc1,2.13% (inactive),–
COc1ccc(OCc2cc(C(=O)N3CCCC3)no2)c2ccccc12,–,3.16 µM (active)
O=C(c1ccncc1)N1CCN(c2ccc3ccccc3n2)CC1,-0.852% (inactive),–
Cc1c(O)c(C)c2c(c1O)C(=O)C[C@@H](c1ccccc1)O2,1.52% (inactive),–
CSCCC(NC(=O)c1ccco1)C(=O)NCCc1ccc(F)cc1 (stereo not given),0.568% (inactive),–
CS(=O)(=O)N1CCN(c2cccc(Cl)n2)CC1,2.53% (inactive),–
Cc1ccc(C(=O)Oc2coc(CSc3nnc(NC(=O)c4cccs4)s3)cc2=O)cc1C,6.97% (inactive),–
CCN1C(=O)C(=O)N(CC(=O)Nc2cc(C)ccc2C)C1=O,4.28% (inactive),–
CS(=O)(=O)n1nc(-c2ccccc2)nc1NCc1ccco1,0.536% (inactive),–
Nc1ccc(-c2nnc(-c3ccc(-c4ccccc4)cc3)o2)cc1,–,4.47 µM (active)
O=C(c1ccc(F)cc1)n1c(=S)nc2ccccn21,–,0.355 µM (active)
CN(C)S(=O)(=O)c1cccc(NC(=O)COc2ccc3ccccc3c2)c1,-1.39% (inactive),–
COc1ccc(C)cc1NC(=O)c1cc(-c2ccccc2)nc2c1cnn2C(C)C,-0.793% (inactive),–
c1ccc(-c2noc(-c3cccs3)n2)nc1,–,0.398 µM (active)
CCCCN(C(=O)C1CCC1)c1c(N)n(Cc2ccccc2)c(=O)[nH]c1=O,2.36% (inactive),–
CC(C)(C)c1ccc(/C=C/C(=O)Nc2ncccn2)cc1,–,3.98 µM (active)

Structure (SMILES),activation,Potency
COc1ccc2c3c(c(=O)oc2c1)C1O[C@](CCCCN2C(=O)c4ccccc4C2=O)(Cc2c1ccc1ccccc21)O3,-3.07% [at 1.84 µM] (inactive),–
Cc1noc(NS(=O)(=O)c2ccc(N/C=C/C(=O)c3ccccc3)cc2)c1C,9.13% (inactive),–
O=C(Nc1ccccc1N1CCOCC1)c1csc2c1CCCC2,3.7% (inactive),–
CC(C)Oc1ccc(S(=O)(=O)N2CCOCC2)cc1NC(=O)C1CCCC1,1.15% (inactive),–
COc1ccc(C(CC(=O)c2ccccc2)S(=O)(=O)c2ccccc2)cc1 (stereo not given),–,3.55 µM (active)
CCN1/C(=C/c2ccc3ccc(C)cc3[n+]2CC)Sc2ccccc21,-14.2% (inactive),–
CC(=O)c1cc2c(cc1N)OCO2,10.6% (inactive),–
CC(C)NC(=O)N1CCN(c2ccncc2S(=O)(=O)N2CCCCC2)CC1,-6.15% (inactive),–
CN(CC(=O)NCCc1ccc(F)cc1)CC(=O)Nc1ccc(F)c(F)c1F,11.4% (inactive),–
O=C(CCNS(=O)(=O)c1ccc(Br)cc1)NCC1CCCO1 (stereo not given),-0.538% (inactive),–
COc1ccc(/C=N/Nc2nc(-c3ccc(C)cc3)c(C#N)c(=O)[nH]2)cc1,-2.06% (inactive),–
Cc1ccc(NC(=O)C(c2ccccc2)N2CCN(C(=O)c3ccco3)CC2)cc1 (stereo not given),-1.36% (inactive),–
CCOC(=O)C1CCCN(S(=O)(=O)c2ccc3c(c2)C(C)(C)C(=O)N3C)C1 (stereo not given),-2.74% (inactive),–
COc1ccc2nc(NC3=NCN(CC4CCCO4)CN3)nc(C)c2c1 (stereo not given),0.784% (inactive),–
CC(=O)Nc1ccc(/C=C/C(=O)c2ccccc2)cc1,–,2.51 µM (active)
CCC(=O)c1ccc(OCC(=O)Nc2ccc(N3CCCCC3)cc2)cc1,1.3% (inactive),–
Cc1nc2cc(NC(=O)NC3CC3)ccc2n1C,7.08% (inactive),–
O=C(COC(=O)Cn1[nH]c(=O)c2ccccc2c1=O)Nc1ncc(Cl)cc1Cl,-0.303% (inactive),–
Cc1ccc(NC(=O)c2cc3ccccc3o2)cc1,–,3.16 µM (active)
COc1ccc(CCNC(=O)CCc2ccccc2O)cc1OC,1.23% (inactive),–
CCOC(=O)c1ccccc1NC(=O)COC(=O)C(Cc1c[nH]c2ccccc12)NC(C)=O (stereo not given),-2.85% (inactive),–
COc1ccc(S(=O)(=O)N2CCC(C(=O)N3CCCC3)CC2)cc1C,-2.33% (inactive),–

Structure (SMILES),activation,Potency
C=C1CCC(N(O)c2cc(C)on2)C(=C)CCC2C1CC2(C)C (stereo not given),-0.705% (inactive),–
CCOc1ccc(N/C=C/C(=O)c2ccccc2)cc1,–,0.316 µM (active)
COc1ccc(OC)c(-c2csc(-c3cccs3)n2)c1,9.23% (inactive),–
CCOc1ccc(S(=O)(=O)N2CCCCC2)cc1NC(=O)CN1CCCC1c1cccs1 (stereo not given),-18.7% (inactive),–
Cc1nc(COc2cccc(Cl)c2)sc1C(=O)/C=C/N(C)C,18.5% (inactive),–
CC(=NCc1ccco1)c1c(C(F)(F)F)[nH]n(-c2nc3ccccc3s2)c1=O,–,2.24 µM (active)
Cc1cnc(C(=O)OCC(=O)N2CCc3ccccc32)cn1,9.65% (inactive),–
O=C(NNC(=O)C1CCC1)c1ccccc1,-3% (inactive),–
Cn1c(=NC(=O)c2ccco2)sc2cccc(F)c21,–,2.51 µM (active)
O=C(C1CCC1)N1CCN(S(=O)(=O)c2ccc([N+](=O)[O-])cc2)CC1,-0.512% (inactive),–
CC(C)N(Cc1nnc(-c2ccccc2Br)o1)C(=O)c1cc(Cl)nc2ccccc12,-2.21% (inactive),–
O=C(COC(=O)c1ccccc1Cl)NC1CCCCCCC1,-2.13% (inactive),–
CC1CCCC(C)N1C(=O)COC(=O)COc1ccccc1C#N (stereo not given),0.305% (inactive),–
COc1ccc(C(=O)N/N=c2\oc3ccccc3cc2C(N)=O)cc1,3.62% (inactive),–
CCN(CC(=O)NCc1ccc(Cl)cc1)C(=O)c1c(C)noc1C,-2.27% (inactive),–
COc1ccc(C(=O)Nc2ccccc2C(=O)N/N=C/c2ccc(O)c(OC)c2)cc1,-21.2% (inactive),–
CCOc1cccc(/C(O)=C2/C(=O)C(=O)N(CCOC)C2c2ccncc2)c1 (stereo not given),-3.35% (inactive),–
O=C(COC(=O)CNC(=O)C1CCCCC1)NCc1ccccc1,-6.72% (inactive),–
CSCCC(NC(=O)COc1ccccc1)C(=O)N(C)CC(=O)Nc1ccc(C)cc1 (stereo not given),-2.11% (inactive),–
CC1CC2C3CCC4=CC(=O)C=C[C@]4(C)[C@@]3(F)[C@@H](O)C[C@]2(C)[C@@]1(O)C(=O)CO (stereo not given in full),4.26% [at 46.1 µM] (inactive),–
O=C(CN1CCN(S(=O)(=O)c2cccc(Cl)c2)CC1)N1CCCCC1,-1.44% (inactive),–
CSCCC(NC(=O)c1ccccc1)C(=O)N1CCN(Cc2ccc(Cl)cc2)CC1 (stereo not given),-5.73% (inactive),–

Structure (SMILES),activation,Potency
Cc1ccc(OCC(=O)Nc2ccccc2C(=O)NC2CC2)cc1,0.788% (inactive),–
CC(C)c1ccc(NC(=O)COC(=O)c2ccc(CN3CCCC3=O)cc2)cc1,1.59% (inactive),–
Cc1ccccc1-c1cc(C(=O)NCc2cccs2)n(CC2CC(c3cccnc3)=NO2)n1 (stereo not given),15.3% (inactive),–
Cc1ccc(C(=O)NNC(=O)c2cc3cc4ccccc4nc3s2)cc1,1.16% (inactive),–
COc1cc(OC)cc(C(=O)NCC(=O)N2CCCCCCC2)c1,1.24% (inactive),–
O=C(N/N=C/c1ccc2c(c1)OCO2)C(=O)N1CCCC1,26.8% (inactive),–
Cc1ccc(OC(=O)c2c(C)nn(-c3ccccc3)c2C)cc1,–,2.82 µM (active)
CCN(C(=O)CSc1ncnc2c1cnn2-c1ccccc1)C1CCS(=O)(=O)C1 (stereo not given),5% (inactive),–
O=C(CSc1nnc2ccccn12)c1ccccc1,–,3.55 µM (active)
Cc1cc(CN(C)C(=O)c2cc(COc3ccc(C)c(C)c3)on2)n[nH]1,–,2.51 µM (active)
CNC(=S)N/N=C/c1ccc(N2CCOCC2)s1,2.1% (inactive),–
O=C(COC(=O)CNC(=O)c1ccccc1F)NCC(F)(F)F,-10.8% (inactive),–
CCN(CC(=O)NCc1cccs1)C(=O)/C=C/c1ccc(C)cc1,-0.296% (inactive),–
CCC[C@H]1CCCC/C=C\CCCC(=O)OCCN1C(=O)OC(C)(C)C,-2.58% (inactive),–
Cc1ccc(-c2noc(CSc3nnc(-c4ccncc4)n3-c3ccc(F)cc3)n2)cc1,4.27% (inactive),–
CC(=O)Nc1ccc(S(=O)(=O)N2CCn3cccc3C2C)cc1 (stereo not given),13.9% (inactive),–
CC1CCCN(C(=O)c2cc(-c3ccco3)nc3ccccc23)C1 (stereo not given),-2.25% (inactive),–
O=C(NCc1ccc2c(c1)OCO2)c1ccc(Cl)s1,4.91% (inactive),–
COc1cccc(N2CCN(CC(=O)Nc3ccnn3C3CCCC3)CC2)c1,-3.51% (inactive),–
O=C(Nc1nc2ccccc2s1)c1ccc2c(c1)OCO2,–,0.562 µM (active)
CC(=O)Nc1ccc(NC(=O)COc2ccc(-c3ccccc3)cc2)cc1,4.85% (inactive),–
CCC(=O)Nc1sc(C(=O)Nc2ccccc2)c(C)c1C(=O)OC,–,0.794 µM (active)
